D1 PAM: Potentiators of Human D1 Dopamine Receptor: qHTS; HEK293 TREx D1 cells, calcium flux, dopamine EC20 potentiation; AID 504651, 2011; potentiation, % at 10 µM; D(1A) dopamine receptor (Homo sapiens), P21728; 360,000 tested, 0.036% active; in the data active means potentiation above about 30%; further: 0% is about no effect
Target sequence (P21728 whole entry, looked up): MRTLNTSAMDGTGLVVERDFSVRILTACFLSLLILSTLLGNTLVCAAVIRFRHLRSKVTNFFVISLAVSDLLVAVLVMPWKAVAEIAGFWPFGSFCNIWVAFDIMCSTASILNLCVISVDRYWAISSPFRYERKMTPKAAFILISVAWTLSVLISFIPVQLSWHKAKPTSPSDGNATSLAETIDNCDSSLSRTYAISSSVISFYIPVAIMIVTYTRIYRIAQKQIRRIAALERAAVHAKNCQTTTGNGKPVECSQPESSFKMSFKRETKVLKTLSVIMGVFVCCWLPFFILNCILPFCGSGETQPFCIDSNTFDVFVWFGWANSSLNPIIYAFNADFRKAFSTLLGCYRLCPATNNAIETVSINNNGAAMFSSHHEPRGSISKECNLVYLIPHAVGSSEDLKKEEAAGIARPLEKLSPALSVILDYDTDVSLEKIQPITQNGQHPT
D1 antagonist: Antagonist of Human D 1 Dopamine Receptor: qHTS | 360,000 tested, 3.2% active | D(1A) dopamine receptor (Homo sapiens), P21728 | HEK293 TREx D1 cells, calcium flux, dopamine EC80; hits give low values | AID 504652, 2011 | activity change, negative = inhibition, % at 10 µM; in the data active means activity change below about -30%; further: on the % scale 0 is the no-effect control and ±100 the full control effect
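Antagonism measured as reduced calcium response to an EC80 dopamine addition following 180 s compound pre-read; cells were inducible HEK293 Trex D1 plated overnight at 30 C, read kinetically at 1 cycle/sec.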
D3 ag: qHTS of D3 Dopamine Receptor Agonist: qHTS; D(3) dopamine receptor (Homo sapiens), P35462; D3R DiscoveRx beta-arrestin cells, luminescence, 90 min; max activation, %; 410,000 tested, 0.58% active; AID 652048, 2013; in the data active means max activation above about 30%; further: 0% is about no effect
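Cells at 1500/well, incubated overnight, then treated with pinned compounds (dopamine as control) for 90 min at 37 degrees C. DiscoveRx reagent added for 30 - 60 minutes at room temperature; luminescence read.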
D1 ag: Allosteric Agonists of the Human D1 Dopamine Receptor: qHTS. D(1A) dopamine receptor (Homo sapiens), P21728. HEK293 T-REx D1 cells, calcium flux, agonist mode. activation, % at 2 µM. 360,000 tested, 1% active; in the data active means activation above about 30%; further: 0% is about no effect
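Inducible HEK293 T-REx D1 cells, force-coupled to calcium signalling, were plated at 4000 cells/well with tetracycline and held overnight at 30 C. After no-wash calcium dye loading, compound-evoked calcium rise over 180 s flagged agonists.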
DRD3 antagonist: qHTS of D3 Dopamine Receptor Antagonist: qHTS. D(3) dopamine receptor (Homo sapiens), P35462. D3R cells, DiscoveRx beta-arrestin luminescence, antagonist mode; hits give low values. 360,000 tested, 2.5% active. max response, negative = inhibition, %; in the data active means max response below about -50%; inconclusive means no clear call, values can overlap the other calls; further: on the % scale 0 is the no-effect control and ±100 the full control effect
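Cells plated overnight at 1500 cells/well, then exposed to library compounds with dopamine controls for 90 minutes at 37 degrees C. DiscoveRx reagent added for 30–60 minutes at room temperature; luminescence read, quantitative HTS format.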
An asterisk follows results filed as active; ? = inconclusive; . = no result given; ! = repeats disagree. A selection: hits, their analogues and other compounds. The true share with any hit is near 6.1%.

SMILES	D1 PAM	D1 antagonist	D3 ag	D1 ag	DRD3 antagonist
CC(NC(=O)Cn1c(=O)oc2cc(S(=O)(=O)N3CCCCCC3)ccc21)c1ccccc1 (stereo not given)	-1	-12	0	12	.
COC(=O)c1cc2sc(Cl)cc2n1Cc1nc(-c2ccccc2C)oc1C	0	-7	4	1	.
CCC1CCCCN1S(=O)(=O)c1ccc(NC(=O)c2nc(S(C)(=O)=O)ncc2Cl)cc1 (stereo not given)	-11	-34*	-29	1	-18
O=[N+]([O-])c1cccc(-c2cn3nc(-c4ccccc4)c(-c4ccccc4)nc3n2)c1	3	4	6	6	-2
COc1cc(C(=O)N/N=C/c2cc([N+](=O)[O-])cs2)cc(OC)c1OC	2	-11	-18	0	-50*
O=C(/C=C/c1ccccc1)NC(N1CCOCC1)C(Cl)(Cl)Cl (stereo not given)	-3	-34*	5	0	10
CSc1cccc(CN2CCN(Cc3ccc(F)c(F)c3)C(CCO)C2)c1 (stereo not given)	-5	2	-11	2	-63*
Cc1cccc(NC(=O)N2CCC(n3nnc4cc(C)ccc43)CC2)c1	1	0	-2	1	0
CCN1CCN(CCCNC(=O)c2ccc(/C=C3/Oc4ccccc4N(Cc4cccc(C)c4)C3=O)cc2)CC1	-2	-37*	-15	39*	-24
Cc1ccn2c(=O)cc(CSc3nnc(NC(=O)c4ccccc4Cl)s3)nc2c1	2	-3	4	0	.
CCN(CC)S(=O)(=O)c1ccc2nc(NC(=O)c3cccnc3)sc2c1	1	11	1	2	.
Cc1cccc2c(=O)n(C(=O)c3ccccc3)c(N)nc12	.	.	0	.	22
O=C(O)c1ccc(-n2c(-c3ccc(Br)cc3)n[nH]c2=S)cc1	-8	-2	5	2	-89*
CC1(C(=O)Nc2ccc3c(c2)OCO3)Cc2c(-c3cccc(C(F)(F)F)c3)ccnc2O1 (stereo not given)	.	.	-10	.	?
COc1ccc(NC(=O)CSc2nnc(NC(=O)NC3CCCCC3)s2)cc1OC	-1	.	8	-1	.
Cc1ccc(CN2C3=NCCCN3c3ccccc32)cc1	-2	0	-4	4	0
CCc1ccc(C(=O)COC(=O)c2cnc(C)cn2)cc1	-9	-33*	-3	6	13
COc1ccc(NC(=O)c2cccc(S(=O)(=O)N3CCc4ccccc43)c2)cn1	0	-31*	2	11	12
CCC(C)c1ccc(C(C)NC(=S)NCc2ccc(F)cc2)cc1 (stereo not given)	-4	-14	-2	21	-13
CC(=O)N1c2ccc(S(=O)(=O)N3CCC(C(=O)NC4CCC(C)CC4)CC3)cc2CC1C (stereo not given)	-4	-22	30*	0	2
CC(=O)NC12CC3CC(C1)CC(C(=O)N1CCN(S(=O)(=O)c4cccc(C(F)(F)F)c4)CC1)(C3)C2	-10	-28	-3	38*	-8
Cc1noc(C(=O)Nc2c(C)nn(Cc3ccccc3)c2C)c1Cl	-6	-51*	3	1	-19
Cc1cc(C)c(C(=O)O)c(CC(C)(C)C(=O)O)c1	1	10	2	1	-6
COc1ccc(-c2noc(CCC(=O)N3CCN(c4cccc(C(F)(F)F)c4)CC3)n2)cc1	6	1	11	12	42
CSc1cccc(NC(=O)C2CCCN(S(=O)(=O)c3ccc4c(c3)CCCN4C(C)=O)C2)c1 (stereo not given)	-1	-32*	-8	0	.
SMILES	D1 PAM	D1 antagonist	D3 ag	D1 ag	DRD3 antagonist
O=C(COc1ccc2ccccc2c1CN1CCOCC1)N1CCc2ccccc21	-8	2	-9	0	-69*
CCOC(=O)Cn1c(=O)oc2cc(S(=O)(=O)Nc3cc(OC)cc(OC)c3)ccc21	-4	-5	-4	6	.
COc1ccc(Cl)cc1NC(=O)CN(C)C(=O)C1COc2ccccc2O1 (stereo not given)	.	.	-5	.	1
CCN1CCN(c2ccc(S(=O)(=O)N3CCCCC3)cc2NC(=O)Cc2ccc(Cl)c(Cl)c2)CC1	-1	-55*	-6	101*	9
CCOc1ccc(N(Cc2ccccc2)C(=O)c2nc(SC)ncc2Cl)cc1	-3	1	-23	5	.
Oc1c(Br)cc(Br)cc1CNc1cccc2cccnc12	4	0	-3	9	-58*
O=[N+]([O-])c1cc(S(=O)(=O)Nc2ccccc2)ccc1-n1nnc2ccccc21	0	0	-24	12	-61*
CCc1ccc(NC(=O)C2CCN(C(=O)[C@@H]3Cc4ccccc4CN3)CC2)cc1	-2	8	-2	32*	9
C/C(=N\NC(=O)C1(C)CC1(Br)Br)c1ccc(NC(=O)C2CCC2)cc1 (stereo not given)	-2	-27	0	6	25
COc1ccc(-c2ccc3oc(-c4ccc(OC)cc4)c(C#CCO)c3c2)cc1	.	.	58*	.	111
COCCCNCCCOc1ccc(C(C)(C)c2ccccc2)cc1	0	13	-11	9	-22
CCN(CCO)C(=O)C(c1ccccc1)c1ccccc1	-4	-59*	3	2	-16
Cn1cnc(S(=O)(=O)NC2CCN(Cc3ccccc3)CC2)c1	1	-7	4	4	-1
C/C(=N\OC(=O)c1c(-c2c(F)cccc2Cl)noc1C)c1nccs1	-1	9	12	6	14
CCOC(=O)c1ccc(NC(=O)c2nc(S(=O)(=O)Cc3ccccc3)ncc2Cl)cc1	-8	-45*	-37	1	?
O=C(O)c1ccc(/C=N/NC(=O)c2cc3c(ccc4ccccc43)o2)cc1	7	-7	1	5	17
O=C1S/C(=C/c2ccc(N3CCOCC3)o2)C(=O)N1Cc1c(F)cccc1Cl	0	.	3	129*	?
CCN1CCN(Cc2c(O)ccc3c2O/C(=C\C=C\c2ccccc2OC)C3=O)CC1	1	3	-10	112*	?
O=C1CCN2C=Nc3cccc4ccc1c2c34	-4	-1	12	170*	35
O=C1c2ccccc2S(=O)(=O)N1Cc1cccc(S(=O)(=O)N2CCOCC2)c1	-9	-21	7	8	22
CCc1cccc(NC(=O)c2ccc3c(=O)n4nc(Nc5ccccc5OC)sc4nc3c2)c1	-1	-1	-8	4	.
C/C(=N\NS(=O)(=O)c1c(C)cc(C)cc1C)c1ccncc1	1	-6	6	1	7
CC(C)CCCC(C)CCCC(C)CCCCC(C)CCCC(C)CCCC(C)C (stereo not given)	.	.	8	.	.
Cc1ccc(C)c(CN2C(=O)c3ccccc3S(=O)c3ccc(C(=O)N4CCN(c5cccc(Cl)c5)CC4)cc32)c1 (stereo not given)	-3	5	-3	7	.
Cc1cc(OCCOCCN2CCCC2)ccc1C(C)C	0	6	-10	5	-58*
Cc1ccc(-c2nc(N/N=C/c3ccccc3[N+](=O)[O-])c3ccccc3n2)cc1	-6	-14	45*	0	35

Screening results: PubChem, National Center for Advancing Translational Sciences (NCATS)
